# Compounds without any hit were thinned out: in the full panel of roughly 83,000, 20% have a hit.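 Negative percent growth values reflect cell death: -40 means 40% of the cells present at the start died, and -100 means all died.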 Values without a mark were called inactive. Active and inactive are the calls of the source. The calls were made as follows: active = growth percent below 10; inactive = the rest.
# System: U251 CNS
# Assay: NCI-60 one-dose screen, 48 h (100 = growth as untreated, 0 = no growth, -100 = all killed)
# Conditions: 10 µM unless noted
row,Structure (SMILES),growth
1,CC(=O)[C@@H]1CC[C@]2(C(N)=O)CC[C@]3(C)[C@H](CC[C@@H]4[C@@]5(C)CCCNC(C)(C)[C@@H]5CC[C@]43C)[C@@H]12,81.7%
2,Oc1c(Cl)cc(Cl)c(Cl)c1CNCCNCc1c(O)c(Cl)cc(Cl)c1Cl,10.1%
3,O=C1Nc2cc(Cl)ccc2/C1=C\c1c(-c2ccc(F)cc2)nc2ccccn12,22.9%
4,O=C(NO)c1ccc(-n2nc(-c3ccccc3)c3ccccc32)cc1,34.4%
5,O=C(CNCCN1CCOCC1)N1c2cccc3cccc(c23)N(C(=O)CNCCN2CCOCC2)C1c1cn(-c2ccccc2)nc1-c1cccc([N+](=O)[O-])c1,55.2%
6,O=C1c2cccc3c(-c4ccc5c(c4)ncn5C4CCCCC4)ccc(c23)C(=O)N1CCO,93.2%
7,CC(=O)Oc1ccc(/C=N/NC(N)=S)nc1,51.7%
8,NC(=S)N1N=C(c2ccccc2)CC1c1cn(-c2ccccc2)nc1-c1ccc(OCc2ccccc2)cc1 (configuration not stated),97%
9,Cc1ccc(-c2nc3ccccn3c2/C=C2/C(=O)Nc3cc(Cl)ccc32)cc1,96.4%
10,Clc1ccc(-c2ccc(CNCC3CCNCC3)o2)c(-c2ccccc2)c1,-88.8% (active)
11,CC(=O)[C@H]1CCC/C=C/[C@@H]2C[C@H](O)C[C@H]2[C@H](O)/C=C/C(=O)O1,20.5%
12,CCOC(=O)c1cc(C(=O)c2ccc(Br)cc2)n2ccc(/C=C/c3cc[n+](CC(=O)c4ccc(OC)cc4)cc3)cc12,101%
13,COc1ccc(/C=C/c2nc(Nc3ccc(S(=O)(=O)Nc4nc(C)cc(C)n4)cc3)c3ccccc3n2)cc1,69.7%
14,Cc1ccc(C(=O)/C(=C/c2ccc([N+](=O)[O-])cc2)SCc2ccc(Cl)cc2)cc1,-56.3% (active)
15,O=C1c2c(c3c4cccc(F)c4[nH]c3c3ccc4ccccc4c23)C(=O)N1O,26.8%
16,COc1ccc(C(=O)C2C(C#N)C(C#N)C3C=Cc4ccccc4N32)cc1 (configuration not stated),34.6%
17,CCOC(=O)CC1CSC(N/N=C/c2ccc(-n3cccn3)cc2)=N1 (configuration not stated),96.9%
18,CC(C)N1C(=O)/C(=C2\SC(=S)N(C(C)C)C2=O)SC1=S,90.8%
19,CC(C)(C)[Si](C)(C)OC1[C@@H](O[Si](C)(C)C(C)(C)C)[C@@H](CNC(=O)NC(=O)CCl)O[C@H]1n1cnc2c(NC(=O)Nc3ccccc3)ncnc21 (some centres not stated),-75.6% (active)
20,COc1ccc(-c2nc3sccn3c2/C=C/C(=O)c2ccc3c(c2)OCO3)cc1,55.1%
21,O=C1c2ccccc2C(=O)c2c([N+](=O)[O-])ccc(Cl)c21,65.6%
22,COc1ccc(/C=C/c2nc(Nc3cccc(NC(C)=O)c3)c3ccccc3n2)cc1,88.5%
23,Cc1ccc(-n2nc3c(c(C#N)c2=O)CC(c2ccccc2[N+](=O)[O-])C([N+](=O)[O-])=C3O)cc1 (configuration not stated),91.3%
24,COc1cc(OC)cc(C(=O)C[n+]2cccc3cc[nH]c32)c1,102%

# System: PC-3 prostate
# Assay: as above
# Conditions: 10 µM unless noted
row,Structure (SMILES),growth
1,COc1ccc(/C=C/c2nc(Nc3ccc(S(=O)(=O)Nc4cc(C)on4)cc3)c3ccccc3n2)cc1,74.7%
2,NS(=O)(=O)c1ccc(CCN2C(=O)c3cc(Cl)c(Cl)cc3C2=O)cc1,99.2%
3,C/C=C(\C)C(=O)NC1=CC[C@@]2(C)C(=CCC3C2CC[C@@]2(C)C3CC[C@@H]2C(C)N(C)C)C1=O (some centres not stated),26.2%
4,O=c1c2c(c(=O)n1O)c1c3ccc[nH]c3nc1c1nc3[nH]cccc3c12,67.7%
5,Cc1ccc(C(=O)/C(=C\c2ccc([N+](=O)[O-])cc2)S(=O)Cc2ccc(F)cc2)cc1 (configuration not stated),-0.882% (active)
6,O=C(Nc1ncc(Cc2cc(Cl)ccc2Cl)s1)c1cccs1,53.4%
7,O=C(C[n+]1cccc2ccccc21)c1ccc(O)c(O)c1,69.9%
8,OCc1cnccc1NCCCCOc1ccc(Oc2ccccc2)cc1,56%
9,Oc1cccc(CCc2ccc(Oc3cc(CCc4cccc(O)c4)cc(O)c3O)cc2)c1,63.5%
10,CC/C(=C\c1ccc(OC)cc1)C(=O)c1ccc(OC)cc1,75.7%
11,CN1C(N2CCN(S(=O)(=O)c3ccccc3)CC2)=NS(=O)(=O)c2ccccc21,98.9%
12,O=C1Nc2ccc(F)cc2/C1=C\c1c(-c2ccccc2)nc2ccccn12,67.5%
13,O=C(Cn1c(C(=O)c2ccccc2)nc2ccccc21)c1ccc(F)cc1,78.2%
14,COc1ccc(C(=O)c2nc3ccccc3n2CC(=O)c2ccc(Cl)cc2)cc1,34.9%
15,CC(=O)[C@@H]1CC[C@]2(C(N)=O)CC[C@]3(C)[C@H](CC[C@@H]4[C@@]5(C)CCCNC(C)(C)[C@@H]5CC[C@]43C)[C@@H]12,65.5%
16,Oc1c(Cl)cc(Cl)c(Cl)c1CNCCNCc1c(O)c(Cl)cc(Cl)c1Cl,44.4%
17,O=C1Nc2cc(Cl)ccc2/C1=C\c1c(-c2ccc(F)cc2)nc2ccccn12,12.8%
18,O=C(NO)c1ccc(-n2nc(-c3ccccc3)c3ccccc32)cc1,46.7%
19,O=C(CNCCN1CCOCC1)N1c2cccc3cccc(c23)N(C(=O)CNCCN2CCOCC2)C1c1cn(-c2ccccc2)nc1-c1cccc([N+](=O)[O-])c1,62.4%

row,Structure (SMILES),growth
1,O=C1c2cccc3c(-c4ccc5c(c4)ncn5C4CCCCC4)ccc(c23)C(=O)N1CCO,85%
2,CC(=O)Oc1ccc(/C=N/NC(N)=S)nc1,81%
3,NC(=S)N1N=C(c2ccccc2)CC1c1cn(-c2ccccc2)nc1-c1ccc(OCc2ccccc2)cc1 (configuration not stated),89.2%
4,Cc1ccc(-c2nc3ccccn3c2/C=C2/C(=O)Nc3cc(Cl)ccc32)cc1,70.1%
5,Clc1ccc(-c2ccc(CNCC3CCNCC3)o2)c(-c2ccccc2)c1,-81.8% (active)
6,CC(=O)[C@H]1CCC/C=C/[C@@H]2C[C@H](O)C[C@H]2[C@H](O)/C=C/C(=O)O1,27.6%
7,CCOC(=O)c1cc(C(=O)c2ccc(Br)cc2)n2ccc(/C=C/c3cc[n+](CC(=O)c4ccc(OC)cc4)cc3)cc12,83.8%
8,COc1ccc(/C=C/c2nc(Nc3ccc(S(=O)(=O)Nc4nc(C)cc(C)n4)cc3)c3ccccc3n2)cc1,77.5%
9,Cc1ccc(C(=O)/C(=C/c2ccc([N+](=O)[O-])cc2)SCc2ccc(Cl)cc2)cc1,63.3%
10,O=C1c2c(c3c4cccc(F)c4[nH]c3c3ccc4ccccc4c23)C(=O)N1O,32.5%
11,COc1ccc(C(=O)C2C(C#N)C(C#N)C3C=Cc4ccccc4N32)cc1 (configuration not stated),29.2%
12,CCOC(=O)CC1CSC(N/N=C/c2ccc(-n3cccn3)cc2)=N1 (configuration not stated),99.6%
13,CC(C)N1C(=O)/C(=C2\SC(=S)N(C(C)C)C2=O)SC1=S,89.3%
14,CC(C)(C)[Si](C)(C)OC1[C@@H](O[Si](C)(C)C(C)(C)C)[C@@H](CNC(=O)NC(=O)CCl)O[C@H]1n1cnc2c(NC(=O)Nc3ccccc3)ncnc21 (some centres not stated),-36.2% (active)
15,COc1ccc(-c2nc3sccn3c2/C=C/C(=O)c2ccc3c(c2)OCO3)cc1,58.6%
16,O=C1c2ccccc2C(=O)c2c([N+](=O)[O-])ccc(Cl)c21,82.4%
17,COc1ccc(/C=C/c2nc(Nc3cccc(NC(C)=O)c3)c3ccccc3n2)cc1,90%
18,Cc1ccc(-n2nc3c(c(C#N)c2=O)CC(c2ccccc2[N+](=O)[O-])C([N+](=O)[O-])=C3O)cc1 (configuration not stated),88.3%
19,COc1cc(OC)cc(C(=O)C[n+]2cccc3cc[nH]c32)c1,96.5%

# Reference: PubChem BioAssay (NCI)
